# Laboratory results reported in PubChem BioAssay (NCI).
# About 83,000 compounds went through this panel and 20% of them were active in at least one assay; those are over-represented in the sample as a whole.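 Assay: single dose, 48 h. Readout: percent growth (0 = no net growth; negative = cell death). Active: <10.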 Unmarked numbers belong to inactive results. Active and inactive are the calls of the source.
# Tested on: HL-60(TB) leukemia
# Experiment: NCI-60 one-dose screen, 48 h (100 = growth as untreated, 0 = no growth, -100 = all killed)
# Conditions: 10 µM unless noted
row,SMILES,growth
1,O=C1/C(=C/c2ccccc2O)CC/C1=C\c1ccccc1O,11.9%
2,Cc1cc(Oc2ccccc2)ccc1Nc1ncnc2ccc(-c3cnc(Cl)c(NS(C)(=O)=O)c3)cc12,30.3%
3,CC(C)(C)c1cc(C(=O)N2CCC(C(=O)NCCN)CC2)cc(C(C)(C)C)c1,90.5%
4,O=C(N/N=C/c1ccc([N+](=O)[O-])cc1)c1ccccc1Nc1ccnc(C(F)(F)F)c1,78.4%
5,C#Cc1cccc(NC(=O)C2CCCCN2C(=O)CCl)c1 (centres undefined),-31.6% [8.25 µM] (active)
6,O=C(CCc1nnco1)c1nc2ccc([N+](=O)[O-])cc2[nH]1,120%
7,c1ccc2c(-c3nc(N4CCOCC4)c4c5c(sc4n3)CCCCCC5)cccc2c1,114%
8,CCc1ccc(OCc2ccccc2C(=O)Nc2ccc3nc(C)cc(N)c3c2)cc1,-75.9% (active)
9,CSC1=Nc2c(c(C)c(-c3ccccc3)n2CCCC(=O)O)C2=NC(=O)C[C@H](C)N12,93.2%
